Compound activity as filed in PubChem.
An excerpt weighted towards active compounds, which were near 0.78% of everything screened.
APE1 inh-1: APE1 (human) endonuclease inhibition. Potency, µM (series often up to 65.8 µM), without a hit: top-dose activity change, negative = inhibition, hits mostly inhibitors. recombinant APE1, TAMRA/BHQ-2 abasic DNA cleavage fluorescence. 0.35% of 350,000 active. P27695;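 also: plate controls were vehicle for no effect and reference inhibitor for full effect; nearly all actives have a fitted effect of over 55% in size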
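Substrate: short duplex with […] THF abasic site, 5'-TAMRA and 3'-BHQ-2, 50 nM final. APE1 at 0.75 nM, preincubated 15 min RT with compound. Fluorescence increase from first to third read measured activity.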
L3MBTL1 inh-1: inhibitors of human L3MBTL1. 0.66% of 230,000 active. Potency, µM (titrated, usually from 57.1 µM), for inactives: top-dose activity, negative = inhibition, usual class: inhibitors. AID 485360. AlphaScreen L3MBTL1–H3K9me1 peptide binding. Q9Y468; also: % is scaled to controls: 0 for no effect and ±100 for the full control effect; nearly all actives have a fitted effect of over 60% in size
Target sequence (Q9Y468 whole entry, looked up): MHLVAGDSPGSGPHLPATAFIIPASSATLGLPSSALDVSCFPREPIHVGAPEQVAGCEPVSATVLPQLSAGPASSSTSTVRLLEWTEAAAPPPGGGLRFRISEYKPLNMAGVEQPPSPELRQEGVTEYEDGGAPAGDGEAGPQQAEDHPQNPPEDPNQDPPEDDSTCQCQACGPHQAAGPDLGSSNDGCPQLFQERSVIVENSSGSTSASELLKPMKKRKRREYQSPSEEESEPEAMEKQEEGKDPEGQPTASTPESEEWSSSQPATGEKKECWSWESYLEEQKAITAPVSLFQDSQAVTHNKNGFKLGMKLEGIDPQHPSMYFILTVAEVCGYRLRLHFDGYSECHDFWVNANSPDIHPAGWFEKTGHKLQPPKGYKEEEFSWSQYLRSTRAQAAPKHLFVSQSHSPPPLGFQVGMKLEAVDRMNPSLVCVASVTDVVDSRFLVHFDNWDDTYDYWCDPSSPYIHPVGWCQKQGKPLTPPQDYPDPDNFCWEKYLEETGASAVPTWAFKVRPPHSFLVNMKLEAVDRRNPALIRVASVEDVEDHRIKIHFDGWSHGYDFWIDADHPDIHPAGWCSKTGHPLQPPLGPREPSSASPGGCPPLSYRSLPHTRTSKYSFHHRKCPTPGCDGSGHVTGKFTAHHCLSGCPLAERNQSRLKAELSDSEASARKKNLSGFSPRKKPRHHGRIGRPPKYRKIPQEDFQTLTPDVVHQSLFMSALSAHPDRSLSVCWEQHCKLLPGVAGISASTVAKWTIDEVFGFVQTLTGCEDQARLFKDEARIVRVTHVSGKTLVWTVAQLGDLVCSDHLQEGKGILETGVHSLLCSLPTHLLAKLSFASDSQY
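First, the protein-peptide complex forms for 30 min at room temperature (L3MBTL1 50 nM, biotinylated H3K9me1 peptide 75 nM). Next, compounds are pin-transferred and incubated 30 min. Finally, AlphaScreen beads are added and read after 30 min.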
BLM inh-1: Bloom syndrome helicase (human) inhibition. AID 2528. Potency, µM (series often up to 56.1 µM), without a hit: at the top dose activity change, negative = inhibition, usual class: inhibitors. recombinant BLM DNA unwinding, fluorescence dequenching. 0.2% of 350,000 active;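 also: plate controls were vehicle for no effect and no enzyme for full effect; nearly all actives have a fitted effect of over 35% in size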
RECQ1 inh-1: blocks DNA unwinding by human RECQ1; AID 2549; P46063; Potency, µM (titrated, usually from 57.3 µM), for the others: top-dose activity, negative = inhibition, most hits filed as inhibitors; RECQ1 DNA unwinding, red fluorescence kinetic read; 0.54% of 240,000 active;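 also: plate controls were vehicle for no effect and no enzyme for full effect; nearly all actives have a fitted effect of over 30% in size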
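50 nM RECQ1T1 preincubated 15 min with compound in Tris pH 8.0 buffer with MgCl2, DTT, Tween-20 and 2.5 ug/ml poly(dI-dC); started with 200 nM TAMRA/BHQ-2 forked duplex and 2 mM ATP. Unwinding read as fluorescence (525/598 nm), two reads 2 h apart.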
DNA dye displace: counter-screen for APE1 inhibitors: DNA dye displacement. DNA fluorescent dye displacement counterscreen, fluorescence. Potency, µM (top dose mostly 28.5 µM), for inactives: at the top dose activity change, negative = inhibition, usual class: inhibitors. AID 2564. 7% of 480 active. shares compounds with APE1 inh-1;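 also: loss of thiazole orange fluorescence as the dye is displaced from duplex DNA; 0% = ThO with dsDNA and no compound and -100% = ThO without dsDNA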
Endo IV inh: Endo IV (E. coli) inhibition counter-screen; shares compounds with APE1 inh-1; 4% of 560 active; E. coli Endo IV, fluorogenic AP-site DNA cleavage; AID 2565; Potency, µM (doses to about 27.1 µM), inactives show at the top dose activity change, negative = inhibition, hits mostly inhibitors;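 also: plate controls were uninhibited enzyme wells for no effect and no enzyme buffer wells for full effect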
APE1 inh-2: confirmation of inhibitors of human APE1 endonuclease | shares compounds with APE1 inh-1 | purified APE1, fluorogenic abasic-site DNA cleavage | Potency, µM (titrated, usually from 57.1 µM), without a hit: top-dose activity change, negative = inhibition, most hits filed as inhibitors | 44% of 750 active; also: % is scaled to controls: 0 for no effect and ±100 for the full control effect; nearly all actives have a fitted effect of over 30% in size
APE1 FP inh: compounds that displace a DNA probe from human APE1 | APE1 binding to TAMRA-labelled double-stranded DNA, fluorescence polarization displacement | Potency, µM (highest dose often 28.5 µM), for inactives: top-dose activity, negative = inhibition, usual class: inhibitors | shares compounds with APE1 inh-1 | 7% of 480 active; also: % is scaled to controls: 0 for no effect and ±100 for the full control effect
BLM inh-2: BLM (human) helicase inhibition, confirmation; shares compounds with BLM inh-1; BLM DNA unwinding, fluorescence quenching, biochemical; Potency, µM, for inactives: max response, negative = inhibition, actives largely listed as inhibitors; 40% of 220 active;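 also: strand separation dequenches TAMRA so unwinding raises red fluorescence; series mostly up to about 69 µM; % is scaled to controls: 0 for no effect and ±100 for the full control effect; nearly all actives have a fitted effect of over 45% in size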
RECQ1 conf: confirmation of human RECQ1 helicase inhibitors | shares compounds with RECQ1 inh-1 | RECQ1 helicase DNA unwinding, fluorescence | Potency, µM (doses to about 229 µM), for the others: top-dose activity change, negative = inhibition, actives largely listed as inhibitors | 28% of 610 active | AID 2708; also: % is scaled to controls: 0 for no effect and ±100 for the full control effect; nearly all actives have a fitted effect of over 45% in size
ADP FP counter: ADP displacement flagged in RECQ1 inhibitor counter-screen; shares compounds with RECQ1 inh-1; ADP fluorescence polarization displacement counterscreen; Potency, µM (titrated, usually from 228 µM), for inactives: at the top dose activity change, negative = inhibition, usual class: inhibitors; 27% of 530 active; AID 2711; also: % is scaled to controls: 0 for no effect and ±100 for the full control effect; nearly all actives have a fitted effect of over 45% in size
RECQ1 inh-2: confirmation of human RECQ1 helicase inhibitors. shares compounds with RECQ1 inh-1. recombinant RECQ1 DNA unwinding, red fluorescence. Potency, µM (series often up to 119 µM), inactives show top-dose activity, negative = inhibition, actives largely listed as inhibitors. 15% of 1,100 active. AID 504841; also: % is scaled to controls: 0 for no effect and ±100 for the full control effect; nearly all actives have a fitted effect of over 50% in size
L3MBTL1 inh-2: L3MBTL1 binding inhibition validated | shares compounds with L3MBTL1 inh-1 | L3MBTL1 methyl-lysine binding inhibition, biochemical qHTS | Potency, µM, actives largely listed as inhibitors | 91% of 500 active | AID 540279; also: nearly all actives have a fitted effect of over 70% in size
L3MBTL1 ctr: AlphaScreen signal inhibition, L3MBTL1 hit counter-screen; shares compounds with L3MBTL1 inh-1; AlphaScreen counterscreen, signal inhibition; Potency, µM (titrated, usually from 57.1 µM), for the others: top-dose activity change, negative = inhibition, most hits filed as inhibitors; 500 tested, under 10 active; AID 602224; also: 0% is about no effect
Starred values were filed as active, the others as inactive; i = inactive; ? = inconclusive; · = not tested or not shown; [ ] = another dose, or the depositor's remark. Calls follow the shape of the dose curve; as a rule, active = well fitted curve in the direction sought with a large enough effect; inconclusive = small, poorly fitted or top-dose-only effect, or another doubt; inactive = no such curve, though single readings can be large; an effect the other way counts as inactive or inconclusive. Potency is read from the fitted curve at half-maximal effect.

SMILES	APE1 inh-1	L3MBTL1 inh-1	BLM inh-1	RECQ1 inh-1	DNA dye displace	Endo IV inh	APE1 inh-2	APE1 FP inh	RECQ1 inh-2	others
Cc1ccc(NC(=O)CN2C(=O)S/C(=C\c3cc(C)n(-c4ccc(C(=O)O)cc4)c3C)C2=O)cc1	4.4%	-17.7%	-10.3%	?	·	·	·	·	?
CCC(c1nnnn1Cc1ccco1)N(Cc1cc2cc(C)cc(C)c2[nH]c1=O)CC1CCCO1 (configuration not stated)	-7.8%	·	-10.4%	?	·	·	·	·	-7.1%
CO[C@H]1C[C@H](O[C@@H]2/C(C)=C/C[C@@H]3C[C@@H](C[C@]4(CC[C@H](C)[C@@H](C5CCCCC5)O4)O3)OC(=O)[C@@H]3C=C(C)/C(=N/O)[C@H]4OC/C(=C\C=C\[C@@H]2C)[C@]43O)O[C@@H](C)[C@@H]1O	0.2%	·	·	·	·	·	·	·	·
COc1ccccc1/C=c1\sc2nc(-c3ccco3)nn2c1=O	?	12.6µM*	-29.1%	?	-7.1%	-0.6%	5.01µM*	?	?	L3MBTL1 inh-2=11.9*;L3MBTL1 ctr=0.4%
COc1cc(/C=C/[N+](=O)[O-])ccc1OCc1cccc(C(=O)O)c1	6.31µM*	28.2µM*	?	20µM*	20.0%	4.5%	?	28.8%	·	RECQ1 conf=18.0%[114 µM];ADP FP counter=?;L3MBTL1 inh-2=?;L3MBTL1 ctr=1.7%
Cc1ccc(NC(=O)CN2C(=O)N/C(=C/c3ccco3)C2=O)cc1	3.16µM*	-88.1%	-19.0%	3.98µM*	-10.0%	3.2%	?	-13.1%	·	RECQ1 conf=39.8µM*;ADP FP counter=50.1µM*
CCCSC1=N/C(=C\C=C\c2ccco2)C(=O)S1	3.98µM*	5.62µM*	20µM*	7.94µM*	-3.1%	17.7%	?	?	?	RECQ1 conf=31.6µM*;ADP FP counter=12.6µM*
Cc1ccc(CNC(=O)C2CCCCN2S(=O)(=O)c2ccc(F)cc2)cc1 (configuration not stated)	·	·	-2.5%	·	·	·	·	·	·
CCOc1cccc(=O)c2c(C)n(-c3ccc(C(=O)O)cc3)c(C)c12	?	?	33.4%	?	·	·	·	·	?
Cc1nc2ccc3nc(NC(=O)C4COc5ccccc5O4)sc3c2s1 (configuration not stated)	-7.0%	-4.9%	-4.1%	-15.7%	·	·	·	·	·	BLM inh-2=4.5%
Cn1cc(/C=C2/SC(=O)N(CC(=O)Nc3ccc4c(c3)OCO4)C2=O)c2ccccc21	-0.8%	2.3%	-1.3%	-2.4%	·	·	·	·	·
Cc1noc2ncnc(N3CCN(c4ccccc4F)CC3)c12	·	·	2.6%	·	·	·	·	·	·
CC(=O)Nc1ccc2c(COC(=O)CC3Sc4ccccc4NC3=O)cc(=O)oc2c1 (configuration not stated)	?	25.1µM*	-8.5%	?	·	·	35.5µM*	·	?	L3MBTL1 inh-2=8.44*;L3MBTL1 ctr=10.9%
O=C1C=C(O)c2cccc(O)c2C1=O	?	·	-0.4%	?	-3.4%	-2.7%	-4.1%[24.4 µM]	1.9%	-10.7%
O=C1SC(SCc2ccccc2)=N/C1=C\c1ccco1	?	·	-5.2%	?	?	-10.4%	?	4.8%	?
C=CCn1c(SCC(=O)c2ccc(O)c(O)c2)nnc1-c1cccnc1	1.58µM*	6.31µM*	?	8.91µM*	-5.2%	136.0%	2.51µM*	-22.9%	3.55µM*	L3MBTL1 inh-2=2.99*;L3MBTL1 ctr=?
COc1ccc2nc(N(Cc3cccnc3)C(=O)C3CCCCC3)sc2c1	·	·	-8.2%	·	·	·	·	·	·
O=C(O)Cc1ccc(C(=O)CSc2ccccc2)s1	?	?	-29.8%	?	-2.6%	7.0%	?	8.3%	13.5%
Nc1ncnc2c1ncn2COC(CO)CO	·	·	·	·	·	·	·	·	·	RECQ1 conf=-6.1%[69.1 µM]
O=C(OCC1OC(OC(=O)c2cc(O)c(O)c(OC(=O)c3cc(O)c(O)c(O)c3)c2)[C@@H](OC(=O)c2cc(O)c(O)c(OC(=O)c3cc(O)c(O)c(O)c3)c2)C(OC(=O)c2cc(O)c(O)c(OC(=O)c3cc(O)c(O)c(O)c3)c2)C1OC(=O)c1cc(O)c(O)c(OC(=O)c2cc(O)c(O)c(O)c2)c1)c1cc(O)c(O)c(OC(=O)c2cc(O)c(O)c(O)c2)c1 (some centres not stated)	·	·	0.0708µM*	0.0316µM*	·	5.01µM*	0.0032µM*	·	·	RECQ1 conf=1.12µM*;ADP FP counter=?
O=C(/C=C/c1ccccc1)c1ccccc1	17.2%	1.9%	-13.3%	?	·	·	·	·	·
O=C(COC(=O)c1cc2c(s1)CCC2)Nc1ccc(F)cc1	15.8µM*	14.1µM*	15.8µM*	22.4µM*	?	7.0%	10µM*	?	?	BLM inh-2=?;L3MBTL1 inh-2=5.32*;L3MBTL1 ctr=?
O=C(Cn1cnc2sc(-c3ccccc3)cc2c1=O)NCc1ccco1	31.6µM*	?	17.8µM*	20µM*	11.4%	-11.1%	8.91µM*	?	·	BLM inh-2=?;RECQ1 conf=39.8µM*;ADP FP counter=-22.3%[91.9 µM]
COc1ccc(OCC(=O)Nc2nc3ccc(NC(C)=O)cc3s2)cc1	6.1%	-3.0%	-25.1%	?	·	·	·	·	?
COc1ccc(Cc2nc3ccccc3n2CC(=O)N/N=C/c2ccc(O)cc2)cc1OC	-2.3%	3.8%	1.4%	-0.6%	·	·	·	·	·
O=C1C2C3C=CC(CC3)C2C(=O)N1c1nccs1 (configuration not stated)	6.31µM*	25.1µM*	-28.4%	22.4µM*	54.5%	26.4%	?	-45.0%	·	L3MBTL1 inh-2=26.7*;L3MBTL1 ctr=6.3%
COc1ccc(CNC(=O)CCc2c(C)c3cc4c(C)c(C)oc4cc3oc2=O)cc1	·	·	-11.2%	·	·	·	·	·	·
O=C1/C(=C/c2ccc(O)c(O)c2)Oc2cc(O)ccc21	?	·	-14.8%	?	-4.7%	176.6%	?	26.6%	56.2µM*
O=C(O)c1cccc(-c2ccc(/C=c3/sc4nc5ccccc5n4c3=O)o2)c1	10µM*	3.55µM*	28.3%	?	6.31µM*	8.1%	5.01µM*	7.94µM*	·	L3MBTL1 inh-2=2.67*;L3MBTL1 ctr=49.9%
